According to PubChem BioAssay (NCI):
About 83,000 compounds went through this panel and 20% of them were active in at least one assay; those are over-represented in the sample as a whole.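 Compound tested at a single concentration for 48 hours in 96-well plates; a percent growth value below 10 was scored as active.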 A number with no mark means an inactive call. Calls of active or inactive are those of the source.

How the values were obtained:
Experiment in all cases: NCI-60 one-dose screen, 48 h (100 = growth as untreated, 0 = no growth, -100 = all killed)
Conditions in all cases: 10 µM unless noted
[1] = test system: K-562 leukemia
[2] = test system: MALME-3M melanoma
[3] = test system: MDA-MB-231 breast
[4] = test system: RXF 393 renal
[5] = test system: SF-268 CNS
[6] = test system: SF-295 CNS
[7] = test system: SF-539 CNS
[8] = test system: UACC-257 melanoma
[9] = test system: M14 melanoma
[10] = test system: HCT-15 colon
[11] = test system: HT29 colon
[12] = test system: SNB-75 CNS
[13] = test system: SNB-19 CNS
[14] = test system: U251 CNS
[15] = test system: PC-3 prostate
[16] = test system: SK-MEL-5 melanoma
[17] = test system: UACC-62 melanoma
[18] = test system: LOX IMVI melanoma
[19] = test system: SK-MEL-28 melanoma
[20] = test system: SK-MEL-2 melanoma

| Compound | growth [1] | growth [2] | growth [3] | growth [4] | growth [5] | growth [6] | growth [7] | growth [8] | growth [9] | growth [10] | growth [11] | growth [12] | growth [13] | growth [14] | growth [15] | growth [16] | growth [17] | growth [18] | growth [19] | growth [20] |
| --- | --- | --- | --- | --- | --- | --- | --- | --- | --- | --- | --- | --- | --- | --- | --- | --- | --- | --- | --- | --- |
| Clc1ccc2oc3c(OCCCn4ccnc4)c4ccccc4nc3c2c1 | 45.2% | 97.9% | 65.7% | 57.9% | 67.7% | 54% | 65.1% | 96.4% | 93.6% | 40.4% | 36.7% | 68.5% | 73.5% | 61.6% | 68.9% | 92.8% | 83.1% | 42.8% | 89.8% | 112% |
| CN1CCN(Cc2ccc(NC(=O)c3cncc(C#Cc4cnc5ccc(N6CCSCC6)nn45)c3)cc2C(F)(F)F)CC1 | -16.2% (active) | -62.6% (active) | -38.4% (active) | -87.3% (active) | -52.9% (active) | -36.2% (active) | -94.2% (active) | 31.1% | -81.6% (active) | -38.9% (active) | -50.1% (active) | -67.4% (active) | -12.6% (active) | -91.6% (active) | 1.39% (active) | 7.81% (active) | -30.5% (active) | -89.8% (active) | -48.1% (active) | -89.1% (active) |
| Cc1cccc(/C=C/c2nn3c(-c4ccco4)nnc3s2)c1 | 93% | 96.9% | 98.2% | 111% | 105% | 94.5% | 94.9% | 98.3% | 101% | 88.1% | 104% | 100% | 94.1% | 99.1% | 103% | 92% | 94% | 98.1% | 97.3% | 112% |
| Oc1c(Cl)cc(Cl)c2ccc(CN3CCCCC3)nc12 | 21.9% | 31.4% | 40.4% | 78.2% | 41.9% | 26.5% | 29.1% | 43.1% | 8.72% (active) | 26.7% | 48.3% | 83.3% | 44.1% | 30.6% | 56.8% | 33.1% | 4.28% (active) | 31.7% | 28.7% | 84.1% |
| CN(C)CCCOc1c2ccc(Cl)cc2nc2c1oc1ccc(Cl)cc12 | -39.8% (active) | 0.745% (active) | -48.3% (active) | -86.6% (active) | 25.9% | 11.9% | 16.5% | 41.3% | -49.5% (active) | -80.5% (active) | -77.6% (active) | 18.3% | 24.5% | -66% (active) | 23.2% | -19.3% (active) | -68.1% (active) | -77.2% (active) | 4.58% (active) | 58.5% |
| Cc1nc(-c2cc3ccccc3oc2=O)ccc1C(=O)/C=C/c1ccccn1 | 7.22% (active) | 88.3% | 12.8% | 32.3% | 78.5% | 71.1% | 2.25% (active) | 101% | 80.2% | -33.3% (active) | 2.1% (active) | 56.3% | 71.6% | 8% (active) | 68.2% | 95.9% | 71.1% | -84.5% (active) | 95.1% | 108% |
| [Cl][Ru].c1ccc(-c2cc(-c3ccccn3)nc(-c3ccccn3)c2)cc1.c1ccc(-c2ccnc3c2ccc2c(-c4ccccc4)ccnc23)cc1 | 1.44% (active) | -34.3% (active) | -48.4% (active) | -39% (active) | 13.8% | -23.1% (active) | -20.5% (active) | -28.7% (active) | -57.1% (active) | 45.8% | -47.6% (active) | -20% (active) | 12.2% | -54.8% (active) | -7.82% (active) | -94.9% (active) | -68% (active) | -71.4% (active) | -73.5% (active) | -91.6% (active) |
| COc1cc(-c2ccc3ncnc(NC(C)c4ccccc4)c3c2)cnc1OC (stereo not given) | 76.3% | 56.3% | 36.1% | 26% | 44.9% | 37.1% | 47.2% | 78.8% | 68% | 52.9% | 65% | 32.8% | 48.7% | 63.4% | 29.5% | 74.4% | 63.4% | 34.4% | 60.9% | 47.3% |
